MmCpn inh = Inhibitors of TCP-1 ring complex (TRiC) of Methanococcus maripaludis (MmCpn): qHTS | Chaperonin Mm-Cpn (Methanococcus maripaludis) | purified Mm-Cpn ATPase, ADP Transcreener TR-FRET | Potency, µM (doses to about 76.9 µM), for the others: at the top dose activity, negative = inhibition, usual class: inhibitors | hit rate 0.031% among 330,000; active = well fitted inhibition curve with a large enough effect; inconclusive = small, poorly fitted or top-dose-only effect; also: potency is read from the fitted curve at half-maximal effect; % is scaled to controls: 0 for no effect and ±100 for the full control effect; nearly all actives have a fitted effect of over 80% in size
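Measured: ADP formation by purified Mm-CPN. Conditions: 25 nM protein, 10 uM ATP, Tris pH 7.4 with Mg2+, K+ and DTT, 37°C for 30 min. Detection: Transcreener HTRF after 30 min at room temperature.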
PTAP TSG101 blk = qHTS Assay for Iinhibitors of HIV-1 Budding by Blocking the Interaction of PTAP/TSG101; Potency, µM (series often up to 115 µM), for the others: top-dose activity change, negative = inhibition, most hits filed as inhibitors; 340,000 tested, under 10 active; Fluorescence polarization, FITC-PTAP peptide / Tsg101 binding; Tumor susceptibility gene 101 protein (Homo sapiens), Q99816; active = well fitted inhibition curve with a large enough effect in the main read-out, with a control signal flat, not every such curve was filed as active; inconclusive = small, poorly fitted or top-dose-only effect, or effect the other way, or a change in a side signal; inactive = no such curve, though single readings can be large or run the other way; also: potency is read from the fitted curve at half-maximal effect; % of control where 0% means no effect
Target sequence (Q99816 whole entry, looked up): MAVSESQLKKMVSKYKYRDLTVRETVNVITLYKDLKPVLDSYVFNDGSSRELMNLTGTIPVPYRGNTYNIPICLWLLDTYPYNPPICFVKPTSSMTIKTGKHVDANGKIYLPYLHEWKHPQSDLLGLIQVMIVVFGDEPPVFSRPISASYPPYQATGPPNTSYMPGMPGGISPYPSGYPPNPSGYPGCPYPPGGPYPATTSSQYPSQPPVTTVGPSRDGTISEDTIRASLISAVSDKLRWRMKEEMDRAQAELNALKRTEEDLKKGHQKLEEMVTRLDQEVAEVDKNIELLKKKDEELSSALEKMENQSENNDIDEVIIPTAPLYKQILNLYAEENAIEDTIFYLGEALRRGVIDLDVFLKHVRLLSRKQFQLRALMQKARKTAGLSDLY
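FP read-out: FITC-PTAP peptide, 50 nM final, binding Tsg101 binding domain, 10 uM final; 20 min, r.t.; 10 mM HEPES pH 7.5, 0.15 M NaCl, 0.01% Tween 20, 3 mM EDTA, 0.1 mM TCEP.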
DRD3 antagonist = qHTS of D3 Dopamine Receptor Antagonist: qHTS | D(3) dopamine receptor (Homo sapiens), P35462 | D3R cells, DiscoveRx beta-arrestin luminescence, antagonist mode; hits give low values | max response, negative = inhibition, % | hit rate 2.5% among 360,000 | AID 652054, 2013; in the data active = max response below about -50%; inconclusive = no clear call, values can overlap the other calls; also: % is scaled to controls: 0 for no effect and ±100 for the full control effect
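Cells expressing the human receptor were seeded at 1500 cells/well, incubated overnight at 37 degrees C in 5% CO2, then exposed to library compounds with dopamine controls for 90 minutes at 37 degrees C before luminescent detection.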
Rango dissoc inh = qHTS Assay for Inhibitors of RanGTP induced Rango (Ran-regulated importin-beta cargo) - Importin beta complex dissociation. Snurportin-1 (Homo sapiens) + GTP-binding nuclear protein Ran (Homo sapiens) + Importin …. hit rate 0.071% among 340,000. Biochemical FRET Rango-importin beta, RanGTP-induced dissociation. Potency, µM (highest dose often 46.1 µM), for the others: at the top dose activity change, negative = inhibition; also: potency is read from the fitted curve at half-maximal effect; % of control where 0% means no effect; nearly all actives have a fitted effect of over 45% in size
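Rango FRET biosensor (snurportin-1 IBB flanked by N-terminal EYFP and C-terminal CFP10) at 0.1 uM, with 0.25 uM importin beta in PBS, 1mM DTT, 0.02% Tween-20, 0.1% BSA. 0.6 uM Ran, 2mM GTP and 0.2 uM RCC1 were then added for 45 min at room temperature. Inhibition read as loss of FRET rise.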
D3 ag = qHTS of D3 Dopamine Receptor Agonist: qHTS. D3R DiscoveRx beta-arrestin cells, luminescence, 90 min. max activation, %. hit rate 0.58% among 410,000. AID 652048, 2013; in the data active = max activation above about 30%; also: 0% is about no effect
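Agonist-mode cell screen: cells plated at 1500/well and incubated overnight at 37 °C, then exposed to library compounds for 90 min at 37 °C. Detection reagent was added for 30–60 min at room temperature, and luminescence was read.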
Rango complex inh = qHTS Assay for Inhibitors of Rango (Ran-regulated importin-beta cargo) - Importin beta complex formation. AID 540263, 2011. Potency, µM (top dose mostly 92.2 µM), inactives show at the highest dose inhibition of complex formation. Rango CFP/YFP FRET sensor + importin beta, 45 min. Importin subunit beta-1 (Homo sapiens), Q14974. hit rate 0.031% among 340,000;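 also: potency is read from the fitted curve at half-maximal effect; 0% = DMSO wells and 100% = buffer wells lacking importin beta; nearly all actives have a fitted effect of over 15% in size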
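FRET biosensor (snurportin 1 IBB flanked by EYFP and cerulean), 50 nM, with compound 5 min, then 0.125 microM importin beta in PBS, 1 mM DTT, 0.02% Tween-20, 0.1% BSA. CFP/YFP ratio read after 45 min at room temperature; pre-read flags interference.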
* = called active by the depositor; ? = inconclusive; . = no result shown. The list is not random: actives were taken first. Their share in the collection is about 2.9%. Unless noted, calls follow the shape of the full dose curve.

SMILES	MmCpn inh	PTAP TSG101 blk	DRD3 antagonist	Rango dissoc inh	D3 ag	Rango complex inh
CCOc1ccc2c(c1)-c1c(ssc1=S)C(C)(C)N2	-1.5%	-3.9%	-74.4*	7.9%	-9.8	2.8%
COc1cc(NC(=O)c2nc3cc(C)c(C)cc3n(C)c2=O)cc(OC)c1OC	.	.	.	.	3.2	.
CC(C)c1ccc(C2c3c(-c4ccccc4O)n[nH]c3C(=O)N2Cc2ccncc2)cc1 (stereo not given)	.	.	.	.	3.3	.
COc1ccc(C(CNC(=O)COc2ccccc2C)N2CCCCC2)cc1 (stereo not given)	-0.3%	-4.4%	-10.7	-5.2%	-18.7	1.2%
CC(C)(C)N=C1NN=C(c2cc3ccccc3o2)CS1	-0.3%	-2.1%	9.0	2.5%	0.9	3.0%
COc1nnc(-c2ccc(N3CCOCC3)c(NC(C)=O)c2)c2ccccc12	-2.9%	-17.7%	-52.4*	-7.5%	-8.0	-0.9%
O=C(O)/C=C/C(=O)c1ccc2c(c1)CCc1ccccc1-2	-3.7%	-3.7%	-139.4*	-5.6%	-80.5	-1.1%
Cc1ccc(C)c(OCCCN2CCc3ccccc3C2)c1	3.0%	-1.1%	-88.6*	-17.3%	-12.4	1.3%
O=C(NCCCn1ccnc1)c1ccc(-c2ccccc2)cc1	-10.5%	-0.6%	21.5	-0.3%	3.3	-3.4%
CCOC(=O)c1cc2cc(CC(=O)c3ccc(OCC)cc3O)ccc2o1	-0.1%	1.8%	-0.9	31.2%	-2.2	0.0%
Fc1ccc(CCn2c(Cn3c(-c4cnccn4)nc4ccccc43)nc3ccccc32)cc1	.	.	-58.7*	.	-14.1	.
CC(Cc1cccc(C(F)(F)F)c1)NCCOC(=O)c1ccccc1 (stereo not given)	1.7%	-2.7%	-98.8*	13.9%	-80.7	-3.6%
c1ccc(CCn2nnnc2C(c2cccs2)N2CCN(Cc3ccc4c(c3)OCO4)CC2)cc1 (stereo not given)	-3.6%	-1.0%	-67.2*	19.4%	-3.6	-1.6%
CN1CC[C@]2(CCN3CCc4c(oc5ccccc45)[C@@H]3C2)N(C)C1=O	0.2%	-0.2%	-57.9*	?	-42.7	-3.0%
COc1cc(NC(=O)c2cc([N+](=O)[O-])ccc2NC(=O)CNCc2ccccn2)cc(OC)c1	-0.6%	-0.6%	19.1	2.9%	33.6*	-0.7%
CCOC(=O)c1cc(OC)c2cccc(CN3CCC(C)(C(=O)NCCOC)C3)c2c1 (stereo not given)	.	.	17.0	.	10.6	.
O=C(/C=C/c1ccccc1)NC(NC(=S)Nc1cccc(Cl)c1)C(Cl)(Cl)Cl (stereo not given)	-2.7%	-4.7%	?	-6.1%	-3.2	-0.1%
Cc1cc(/C=N/N2CCN(C)CC2)c(C)n1-c1ccccc1F	-1.4%	-11.2%	-70.7*	-7.6%	-9.2	0.3%
Nc1nc(-c2ccccc2)cn1/N=C/c1ccccc1	2.1%	-3.9%	-3.7	5.7%	-4.3	4.2%
O=[N+]([O-])c1ccc(OCC(O)CNCCNc2nccc(C(F)(F)F)n2)cc1 (stereo not given)	0.3%	-6.1%	-83.6*	13.6%	-14.6	-3.0%
COc1ccc(NC(=O)CN2CCN(c3ccccc3Cl)CC2)cc1	-1.3%	-2.3%	-61.4*	-10.0%	-12.4	-4.4%
O=C(Nc1cc(C(F)(F)F)ccc1N1CCOCC1)C1=NN(c2ccccc2)C(=O)CC1	-0.1%	0.8%	1.0	-2.1%	-1.0	?
COc1ccc(CN2CCN(C(=O)c3ccco3)CC2)cc1OC	-1.3%	-0.2%	-24.7	22.1%	44.8*	14.7%
